# Reference: PubChem BioAssay (NCATS)
# Inconclusive results are not listed. Entries that show only a call come without a potency. Calls of active or inactive are those of the source. The call rests on the fitted dose curve; in most records, active means well fitted inhibition curve with a large enough effect; inconclusive means small, poorly fitted or top-dose-only effect; inactive means flat fitted curve, though single readings scatter.
# Tests used:
# Assay in all cases: qHTS profiling for inhibitors of Plasmodium falciparum proliferation (AID 504749); further: nearly all actives have a fitted effect of over 60% in size
# Conditions in all cases: P. falciparum in erythrocytes, SYBR Green DNA, 72 h; series mostly up to 28.7 µM
# CP325 = system: CP325
# In short: (§1)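 In a 72 h erythrocytic culture (37 C, humidified, 5% CO2) at 2.5% hematocrit and 0.3% starting parasitemia, compounds were tested; SYBR Green I in detergent lysis buffer stained parasite DNA overnight.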
# CP329 = system: CP329
# In short: as §1
# CP335 = system: CP335
# In short: as §1
# DIV14 = system: DIV14
# In short: as §1
# DIV17 = system: DIV17
# In short: as §1
# ECU = system: ECU
# In short: as §1
# DFO2036 = system: DFO2036
# In short: as §1
# DIV30 = system: DIV30
# In short: as §1
# FAB9 = system: FAB9
# In short: as §1
# Dd2 = system: Dd2
# In short: as §1
# Potency means the concentration at half of the fitted maximal effect.
Structure (SMILES),Potency (CP325),Potency (CP329),Potency (CP335),Potency (DIV14),Potency (DIV17),Potency (ECU),Potency (DFO2036),Potency (DIV30),Potency (FAB9),Potency (Dd2)
CCCCCCCCCCCCCCCC[N+](C)(C)C,12 µM (active),10.7 µM (active),8.49 µM (active),6.75 µM (active),8.49 µM (active),8.91 µM (active),,,,
CCCN1CCC[C@H](c2cccc(O)c2)C1,inactive,inactive,inactive,inactive,,inactive,inactive,inactive,inactive,
Cc1cc(O)ccc1Cl,inactive,inactive,inactive,inactive,inactive,inactive,inactive,inactive,inactive,inactive
CN[C@@H]1C[C@@H](c2ccc(Cl)c(Cl)c2)c2ccccc21,inactive,inactive,,5.36 µM (active),7.57 µM (active),,,,inactive,10 µM (active)
C[C@]12CCC(=O)C(O)=C1CC[C@@H]1[C@H]3CCC(=O)[C@@]3(C)CC[C@@H]12,inactive,inactive,inactive,,,inactive,,inactive,inactive,inactive
O=[N+]([O-])c1ccc([As](=O)(O)O)cc1,9.53 µM (active),12 µM (active),4.78 µM (active),10.7 µM (active),12 µM (active),3.55 µM (active),5.01 µM (active),8.49 µM (active),,3.98 µM (active)
O=C(O)COc1ccccc1,inactive,inactive,inactive,inactive,inactive,inactive,inactive,inactive,inactive,inactive
COC(C)(C)CCCC(C)C/C=C/C(C)=C/C(=O)OC(C)C (configuration not stated),,,,,,,inactive,,inactive,
CN1C2CCC1CC(OC(=O)c1cc(Cl)cc(Cl)c1)C2 (configuration not stated),inactive,inactive,inactive,,,,inactive,inactive,inactive,inactive
CCCCc1ccc(C(=O)O)nc1,inactive,inactive,inactive,,inactive,inactive,inactive,inactive,inactive,inactive
C#CC1(O)CCC2C3CCC4=CC(=O)CCC4(C)C3CCC21C (configuration not stated),inactive,inactive,inactive,inactive,inactive,inactive,inactive,inactive,inactive,inactive
CC(=O)OCC1=C(C(=O)O)N2C(=O)[C@@H](N)[C@@H]2SC1,inactive,inactive,inactive,inactive,inactive,inactive,,inactive,inactive,inactive
C1CCC(NC2CCCCC2)CC1,inactive,inactive,inactive,inactive,inactive,inactive,inactive,inactive,inactive,inactive
O=C(O)C(Cl)Cl,inactive,inactive,inactive,inactive,inactive,inactive,inactive,inactive,inactive,inactive
COC(=O)[C@@H](N)CCCN=C(N)N[N+](=O)[O-],inactive,inactive,inactive,inactive,inactive,inactive,inactive,inactive,inactive,inactive
CN(C)[C@@H]1C(=O)C(C(N)=O)=C(O)[C@@]2(O)C(=O)C3=C(O)c4c(O)cccc4[C@@](C)(O)[C@H]3[C@H](O)[C@@H]12,inactive,inactive,,inactive,inactive,inactive,,,inactive,3.55 µM (active)
C=CCN1CC[C@]23CCCCC2[C@H]1Cc1ccc(O)cc13 (some centres not stated),inactive,inactive,inactive,inactive,inactive,inactive,inactive,inactive,inactive,11.2 µM (active)
NC1=NC(=O)N2CC12 (configuration not stated),inactive,inactive,,inactive,,,,inactive,inactive,
COC(=O)c1cncn1C(C)c1ccccc1 (configuration not stated),inactive,inactive,inactive,inactive,inactive,,,inactive,,
c1ccc(C2(c3ccccc3)CC2C2=NCCN2)cc1 (configuration not stated),inactive,inactive,inactive,,,inactive,inactive,inactive,inactive,inactive
NC(=O)CN1CC(O)CC1=O (configuration not stated),inactive,inactive,inactive,inactive,inactive,inactive,inactive,inactive,inactive,inactive
Cc1ccc(Cl)c(O)c1,inactive,inactive,inactive,inactive,inactive,inactive,inactive,inactive,inactive,inactive
CC[N+]1(CCOC(=O)C(O)(c2ccccc2)c2ccccc2)CCCCC1,inactive,inactive,inactive,inactive,inactive,inactive,inactive,inactive,inactive,inactive
CC(C)NC(C)Cc1ccc(I)cc1 (configuration not stated),inactive,inactive,,,,inactive,inactive,,inactive,
CCCCCCCCCC(CC)c1ccc(S(=O)(=O)O)cc1 (configuration not stated),inactive,inactive,inactive,inactive,inactive,inactive,inactive,inactive,inactive,inactive
CC(=O)[O][Hg][c]1ccccc1,6.01 µM (active),,5.36 µM (active),4.78 µM (active),4.26 µM (active),10 µM (active),3.98 µM (active),,3.98 µM (active),0.126 µM (active)
